Reference: PubChem BioAssay (NCATS)
Several values for one entry are separate records, joined by “and”; a condition that tells them apart may be missing. Equal values may be shown once. Inconclusive results are not listed. Activity calls are given as the source filed them. The call rests on the fitted dose curve; in most records, active means well fitted inhibition curve with a large enough effect; inconclusive means small, poorly fitted or top-dose-only effect; inactive means flat fitted curve, though single readings scatter.

What was measured:
[1] = tested on: ECU; test: qHTS profiling for inhibitors of Plasmodium falciparum proliferation (AID 504749); details: P. falciparum in erythrocytes, SYBR Green DNA, 72 h; series mostly up to 28.7 µM
Outline: (§1)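 P. falciparum-infected erythrocytes (0.3% parasitemia, 2.5% hematocrit) incubated with compound 72 h at 37 C, 5% CO2. Parasite DNA detected by SYBR Green after lysis, overnight at room temperature; normalised to 0.29 uM artemisinin and DMSO.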

[2] = tested on: FAB9; test: as above; details: P. falciparum in erythrocytes, SYBR Green DNA, 72 h; series mostly up to 28.7 µM
Outline: as §1

[3] = tested on: GB4; test: as above; details: P. falciparum in erythrocytes, SYBR Green DNA, 72 h; series mostly up to 28.7 µM
Outline: as §1

[4] = tested on: HB3; test: as above; details: P. falciparum in erythrocytes, SYBR Green DNA, 72 h; series mostly up to 28.7 µM
Outline: as §1

[5] = tested on: ICS; test: as above; details: P. falciparum in erythrocytes, SYBR Green DNA, 72 h; series mostly up to 28.7 µM
Outline: as §1

[6] = tested on: JCK; test: as above; details: P. falciparum in erythrocytes, SYBR Green DNA, 72 h; series mostly up to 28.7 µM
Outline: as §1

[7] = tested on: N140; test: as above; details: P. falciparum in erythrocytes, SYBR Green DNA, 72 h; series mostly up to 28.7 µM
Outline: as §1

[8] = tested on: P93_24; test: as above; details: P. falciparum in erythrocytes, SYBR Green DNA, 72 h; series mostly up to 28.7 µM
Outline: as §1

[9] = tested on: P94_40; test: as above; details: P. falciparum in erythrocytes, SYBR Green DNA, 72 h; series mostly up to 28.7 µM
Outline: as §1

[10] = tested on: PAD; test: as above; details: P. falciparum in erythrocytes, SYBR Green DNA, 72 h; series mostly up to 28.7 µM
Outline: as §1

[11] = tested on: PC15; test: as above; details: P. falciparum in erythrocytes, SYBR Green DNA, 72 h; series mostly up to 28.7 µM
Outline: as §1

[12] = tested on: PC26; test: as above; details: P. falciparum in erythrocytes, SYBR Green DNA, 72 h; series mostly up to 28.7 µM
Outline: as §1

[13] = tested on: PC49; test: as above; details: P. falciparum in erythrocytes, SYBR Green DNA, 72 h; series mostly up to 28.7 µM
Outline: as §1

[14] = tested on: SC27B; test: as above; details: P. falciparum in erythrocytes, SYBR Green DNA, 72 h; series mostly up to 28.7 µM
Outline: as §1

[15] = tested on: TAB109; test: as above; details: P. falciparum in erythrocytes, SYBR Green DNA, 72 h; series mostly up to 28.7 µM
Outline: as §1

[16] = tested on: TAB113; test: as above; details: P. falciparum in erythrocytes, SYBR Green DNA, 72 h; series mostly up to 28.7 µM
Outline: as §1

[17] = tested on: TAB165; test: as above; details: P. falciparum in erythrocytes, SYBR Green DNA, 72 h; series mostly up to 28.7 µM
Outline: as §1

[18] = tested on: W2; test: as above; details: P. falciparum in erythrocytes, SYBR Green DNA, 72 h; series mostly up to 28.7 µM
Outline: as §1

[19] = tested on: CRL-7250; test: Cytotoxic Profiling of Annotated Libraries Using Quantitative High-Throughput Screening (AID 1296008); details: Five cell lines viability, CellTiter-Glo ATP luminescence, 48-72 h; max response: stronger effect = lower value; on max response: on the % scale 0 is the no-effect control and ±100 the full control effect
Outline: (§2)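 Cells exposed to compounds for 48 or 72 hr at 37 degrees Celsius. Viability read as ATP-coupled luminescence with CellTiter-Glo after 10 min at room temperature.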

[20] = tested on: HEK293; test: as above; details: Five cell lines viability, CellTiter-Glo ATP luminescence, 48-72 h; max response: stronger effect = lower value
Outline: as §2
Further: nearly all actives have a fitted effect of over 60% in size.
Potency means the concentration at half of the fitted maximal effect.

Oc1c(Cl)cc(Cl)cc1Sc1cc(Cl)cc(Cl)c1O
inactive: Potency [1] | Potency [2] | Potency [3] | Potency [4] | Potency [5] | Potency [6] | Potency [7] | Potency [8] | Potency [9] | Potency [10] | Potency [11] | Potency [12] | Potency [13] | Potency [14] | Potency [15] | Potency [16] | Potency [17] | Potency [18]

Nc1ccc(C(=O)Nc2ccccc2N)cc1
inactive: Potency [1] | Potency [2] | Potency [3] | Potency [4] | Potency [5] | Potency [6] | Potency [7] | Potency [8] | Potency [9] | Potency [10] | Potency [11] | Potency [12] | Potency [13] | Potency [14] | Potency [15] | Potency [16] | Potency [17]

COc1ccc(/C=C/C(=O)c2ccc(OC)cc2OC)cc1
active: Potency [1] 8.91 µM | Potency [2] 8.91 µM | Potency [3] 7.57 µM | Potency [4] 10 µM | Potency [5] 12.6 µM | Potency [6] 8.91 µM | Potency [7] 11.2 µM | Potency [8] 8.91 µM | Potency [9] 10 µM | Potency [10] 10 µM | Potency [11] 7.08 µM | Potency [12] 7.57 µM | Potency [13] 5.62 µM | Potency [14] 10 µM | Potency [15] 7.08 µM | Potency [16] 8.91 µM | Potency [17] 4.47 µM | Potency [18] 4.26 µM

COc1ccc(CN2CCN(C(c3ccc(F)cc3)c3ccc(F)cc3)CC2)c(OC)c1OC
active: Potency [1] 12.6 µM | Potency [3] 9.53 µM | Potency [4] 11.2 µM | Potency [5] 2.24 µM | Potency [7] 8.91 µM | Potency [8] 7.94 µM | Potency [9] 7.08 µM | Potency [10] 8.91 µM | Potency [12] 12 µM | Potency [14] 10 µM | Potency [15] 11.2 µM | Potency [16] 8.91 µM | Potency [17] 7.08 µM | Potency [18] 3.38 µM
inactive: outcome [19]

COc1cc(-c2ccc(=O)[nH]n2)ccc1OC(F)F
inactive: Potency [1] | Potency [3] | Potency [4] | Potency [5] | Potency [10] | Potency [11] | Potency [14]
active: Potency [7] 0.224 µM | Potency [8] 0.0112 µM | Potency [9] 0.112 µM | Potency [15] 0.0447 µM | Potency [16] 0.0355 µM | Potency [17] 0.282 µM | Potency [19] 1.19 µM

CC(C)(C)CC(C)(C)c1ccc(OCCOCC[N+](C)(C)Cc2ccccc2)cc1
active: Potency [1] 5.01 µM | Potency [2] 5.01 µM | Potency [3] 3.38 µM | Potency [4] 6.31 µM | Potency [5] 1.26 µM | Potency [6] 6.31 µM | Potency [7] 3.98 µM | Potency [8] 6.31 µM | Potency [9] 5.01 µM | Potency [10] 8.91 µM | Potency [11] 5.01 µM | Potency [12] 4.26 µM | Potency [13] 6.31 µM | Potency [14] 5.62 µM | Potency [15] 5.62 µM | Potency [16] 3.55 µM | Potency [17] 3.16 µM | Potency [18] 1.2 µM | Potency [20] 6.68 µM and 8.2 µM

CCN(CC)C(=O)/C(C#N)=C/c1cc(O)c(O)c([N+](=O)[O-])c1
inactive: Potency [1] | Potency [2] | Potency [3] | Potency [4] | Potency [6] | Potency [7] | Potency [8] | Potency [9] | Potency [10] | Potency [11] | Potency [12] | Potency [13] | Potency [14] | Potency [15] | Potency [16] | Potency [18] | max response [20] -12.8%

COc1c(C)c2c(c(O)c1C/C=C(\C)CCC(=O)O)C(=O)OC2
inactive: Potency [11] | Potency [13]
active: Potency [1] 5.01 µM | Potency [3] 5.1 µM | Potency [5] 3.55 µM | Potency [7] 3.16 µM | Potency [8] 2.82 µM | Potency [9] 3.16 µM | Potency [10] 3.16 µM | Potency [14] 2.24 µM | Potency [15] 2.82 µM | Potency [16] 3.98 µM | Potency [17] 1.58 µM | Potency [18] 2.56 µM | Potency [20] 944 nM

NC(=NCCCCCCN=C(N)/N=C(\N)Nc1ccc(Cl)cc1)/N=C(\N)Nc1ccc(Cl)cc1
active: Potency [1] 2.24 µM | Potency [2] 2 µM | Potency [3] 1.07 µM | Potency [4] 4.47 µM | Potency [5] 0.355 µM | Potency [6] 3.98 µM | Potency [7] 0.004 µM | Potency [8] 1 µM | Potency [9] 3.55 µM | Potency [10] 3.16 µM | Potency [11] 2 µM | Potency [12] 3.79 µM | Potency [13] 3.16 µM | Potency [14] 0.891 µM | Potency [15] 3.98 µM | Potency [16] 2 µM | Potency [17] 0.794 µM | Potency [18] 0.849 µM | Potency [20] 7.5 µM and 7.31 µM

C=C(CC)C(=O)c1ccc(OCC(=O)O)c(Cl)c1Cl
inactive: max response [19] -16.5%
active: Potency [5] 10 µM | Potency [16] 14.1 µM | Potency [17] 12.6 µM

NCCCC[C@H](N[C@@H](CCc1ccccc1)C(=O)O)C(=O)N1CCC[C@H]1C(=O)O
inactive: Potency [1] | Potency [2] | Potency [3] | Potency [4] | Potency [5] | Potency [6] | Potency [7] | Potency [8] | Potency [9] | Potency [10] | Potency [11] | Potency [12] | Potency [13] | Potency [14] | Potency [15] | Potency [16] | Potency [17] | Potency [18]

CCCCCCc1ccc(O)cc1O
inactive: Potency [1] | Potency [2] | Potency [3] | Potency [4] | Potency [5] | Potency [6] | Potency [7] | Potency [8] | Potency [9] | Potency [10] | Potency [11] | Potency [12] | Potency [13] | Potency [14] | Potency [15] | Potency [16] | Potency [17] | Potency [18]

Cc1c(C(N)=O)cc([N+](=O)[O-])cc1[N+](=O)[O-]
inactive: Potency [1] | Potency [2] | Potency [3] | Potency [4] | Potency [5] | Potency [6] | Potency [7] | Potency [8] | Potency [9] | Potency [10] | Potency [11] | Potency [12] | Potency [13] | Potency [14] | Potency [15] | Potency [16] | Potency [17]

O=c1c(-c2ccccc2)c1-c1ccccc1
active: Potency [3] 10.7 µM | Potency [4] 11.2 µM | Potency [5] 4.47 µM | Potency [7] 11.2 µM | Potency [12] 12 µM | Potency [14] 11.2 µM | Potency [17] 10 µM | Potency [18] 15.1 µM | Potency [20] 23700 nM

c1ccc(OCc2ccc(CCCN3CCOCC3)cc2)cc1
inactive: Potency [2] | Potency [4] | Potency [6] | Potency [7] | Potency [8] | Potency [9] | Potency [10] | Potency [11] | Potency [14] | Potency [15] | Potency [16] | Potency [17] | max response [19] -18%
